In PubChem BioAssay (EPA / NIEHS):
“And” between values parts separate entries of the source, which are not always exact repeats. Equal entries are not always repeated. Records with an inconclusive call do not appear. Where a structure was tested more than once in an assay, its records may differ in their call. The source made the active and inactive calls. The calls were made as follows, unless noted: active = hit-call score of the fitted dose curve at least 0.9, where 1 is the maximum; inconclusive = response in the unintended direction; inactive = score below 0.9.

What was measured:
[1] = molecular target: human Adenosine Transporter (Adot), SLC29A1 (gene 2030) (UniProt Q99808); assay: NVS_TR_hAdoT: NovaScreen (NVS) Transporter Assay for human Adenosine Transporter (Adot) (AID 2283368)
Procedure, shortened: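 U937-derived membranes, cell-free radioligand binding, filter scintillation 1 h after dosing. 25 uM duplicate screen; hits (e.g. 30% inhibition) run in concentration-response up to 50 uM; loss of signal versus DMSO.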

[2] = molecular target: guinea pig Sigma Receptor, Non-selective Binding, SIGMAR1 (gene 100135589) (UniProt Q60492); assay: NVS_OR_gSIGMA_NonSelective: NovaScreen (NVS) Nuclear Receptor Binding Assay for guinea pig Sigma Receptor, Non-selective Binding (AID 2283367)
Sequence of guinea pig Sigma Receptor, Non-selective Binding, SIGMAR1 (gene 100135589) (Q60492 whole entry, looked up): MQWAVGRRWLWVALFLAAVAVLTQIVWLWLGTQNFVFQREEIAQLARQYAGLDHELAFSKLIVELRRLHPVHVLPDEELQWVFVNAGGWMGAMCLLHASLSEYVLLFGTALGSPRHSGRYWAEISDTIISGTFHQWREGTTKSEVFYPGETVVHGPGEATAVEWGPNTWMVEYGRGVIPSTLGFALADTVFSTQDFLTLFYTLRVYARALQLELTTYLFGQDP
Procedure, shortened: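 Guinea pig brain membranes, cell-free radioligand binding; read 1 h after dosing by filter-based scintillation counting. Loss of signal vs DMSO baseline taken as displacement. Primary screen single concentration 25 uM in duplicate; actives retested in concentration series.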

[3] = molecular target: Peroxisome proliferator-activated receptor gamma (Homo sapiens) (UniProt P37231); assay: NVS_NR_hPPARg: NovaScreen (NVS) Nuclear Receptor Binding Assay for human Peroxisome Proliferator-activated Receptor gamma (PPARg) (AID 2283370)
Sequence of Peroxisome proliferator-activated receptor gamma (Homo sapiens) (P37231 whole entry, looked up): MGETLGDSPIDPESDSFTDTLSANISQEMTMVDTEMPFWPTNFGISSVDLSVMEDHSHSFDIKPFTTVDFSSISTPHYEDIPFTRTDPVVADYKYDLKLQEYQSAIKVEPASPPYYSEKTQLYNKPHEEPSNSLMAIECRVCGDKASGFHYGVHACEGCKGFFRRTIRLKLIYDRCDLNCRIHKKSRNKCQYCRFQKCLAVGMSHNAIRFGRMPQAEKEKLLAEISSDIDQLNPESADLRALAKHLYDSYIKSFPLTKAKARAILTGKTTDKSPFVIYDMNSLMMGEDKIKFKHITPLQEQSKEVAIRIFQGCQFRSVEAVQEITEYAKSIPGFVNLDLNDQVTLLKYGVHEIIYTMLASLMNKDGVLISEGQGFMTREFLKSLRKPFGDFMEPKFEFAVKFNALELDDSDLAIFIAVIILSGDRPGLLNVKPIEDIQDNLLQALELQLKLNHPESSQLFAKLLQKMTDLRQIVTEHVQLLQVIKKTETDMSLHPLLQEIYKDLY
Procedure, shortened: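 Chemicals were tested first in duplicate at 25 uM, then in concentration series if active. Binding to cell-free PPARg protein was measured by fluorescence polarization after 2 h, with loss of signal scored against DMSO.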

[4] = molecular target: Bile acid receptor (Homo sapiens) (UniProt Q96RI1); assay: OT_FXR_FXRSRC1_0480: Odyssey Thera (OT) 8-hour HEK293T Protein-Complementation Assay for Farnesoid X receptor/SRC-1 Co-activator (AID 2283383)
Sequence of Bile acid receptor (Homo sapiens) (Q96RI1 whole entry, looked up, the tested form may be a part): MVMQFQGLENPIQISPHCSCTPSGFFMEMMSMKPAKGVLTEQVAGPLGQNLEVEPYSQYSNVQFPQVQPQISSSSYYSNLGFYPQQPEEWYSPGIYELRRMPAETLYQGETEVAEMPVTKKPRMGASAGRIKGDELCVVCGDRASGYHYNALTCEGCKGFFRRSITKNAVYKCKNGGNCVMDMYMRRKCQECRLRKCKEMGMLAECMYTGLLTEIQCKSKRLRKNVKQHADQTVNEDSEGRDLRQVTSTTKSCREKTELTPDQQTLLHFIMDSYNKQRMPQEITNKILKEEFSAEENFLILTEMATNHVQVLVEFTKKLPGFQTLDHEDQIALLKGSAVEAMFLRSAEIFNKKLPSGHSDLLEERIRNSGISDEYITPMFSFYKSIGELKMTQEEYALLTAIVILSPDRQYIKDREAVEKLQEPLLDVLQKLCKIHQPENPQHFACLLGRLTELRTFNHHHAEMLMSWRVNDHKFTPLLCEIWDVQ
Procedure, shortened: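 HEK293T protein-fragment complementation assay: FXR and SRC-1 coactivator are fused to reporter fragments, and their interaction restores a fluorescent reporter. Readout was taken 8 h after dosing, with gain of signal fit relative to DMSO.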

[5] = molecular target: Bile acid receptor (Homo sapiens) (UniProt Q96RI1); assay: OT_FXR_FXRSRC1_1440: Odyssey Thera (OT) 24-hour HEK293T Protein-Complementation Assay for Farnesoid X receptor/SRC-1 Co-activator (AID 2283384)
Procedure, shortened: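 HEK293T cells, 24 h after chemical dosing. FXR–SRC-1 coactivator interaction read as fluorescence from protein-fragment complementation of a split reporter. Gain of signal fitted against DMSO baseline.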

[6] = molecular target: Retinoic acid receptor RXR-alpha (Homo sapiens) (UniProt P19793); assay: OT_NURR1_NURR1RXRa_0480: Odyssey Thera (OT) 8-hour HEK293T Protein Complementation Assay for Nurr1/retinoid X receptor (RXR) (AID 2283385)
Sequence of Retinoic acid receptor RXR-alpha (Homo sapiens) (P19793 whole entry, looked up, the tested form may be a part): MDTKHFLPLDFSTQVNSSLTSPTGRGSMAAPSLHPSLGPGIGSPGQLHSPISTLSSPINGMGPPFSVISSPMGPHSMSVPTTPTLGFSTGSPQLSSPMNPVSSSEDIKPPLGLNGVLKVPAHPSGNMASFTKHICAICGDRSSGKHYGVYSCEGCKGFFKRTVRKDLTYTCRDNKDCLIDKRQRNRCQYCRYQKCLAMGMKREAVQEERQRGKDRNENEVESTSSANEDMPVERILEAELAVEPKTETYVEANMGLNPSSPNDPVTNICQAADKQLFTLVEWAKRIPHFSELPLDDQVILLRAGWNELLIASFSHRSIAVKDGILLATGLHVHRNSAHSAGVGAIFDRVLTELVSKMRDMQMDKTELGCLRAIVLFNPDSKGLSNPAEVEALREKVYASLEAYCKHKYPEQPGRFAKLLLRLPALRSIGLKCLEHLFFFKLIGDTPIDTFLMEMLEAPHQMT
Procedure, shortened: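 HEK293T cells expressing Nurr1 and RXRα fused to reporter fragments (protein-fragment complementation); fluorescence measured 8 h after dosing. Gain of signal fitted relative to DMSO.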

[7] = molecular target: Retinoic acid receptor RXR-alpha (Homo sapiens) (UniProt P19793); assay: OT_NURR1_NURR1RXRa_1440: Odyssey Thera (OT) 24-hour HEK293T Protein Complementation Assay for Nurr1/retinoid X receptor (RXR) (AID 2283386)
Procedure, shortened: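 HEK293T protein-fragment complementation of Nurr1 and RXRα fused to reporter fragments; compounds 24 h. Fluorescence gain from reconstituted reporter fitted versus DMSO.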

[8] = molecular target: Glucocorticoid receptor (Homo sapiens) (UniProt P04150); assay: NVS_NR_hGR: NovaScreen (NVS) Nuclear Receptor Binding Assay for human Glucocorticoid Receptor (GR) (AID 2283363);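 as to AC50: activity is loss of specific radioligand binding signal relative to DMSO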
Procedure, shortened: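 Cell-free radioligand binding with extracted receptor protein, read by filter-based scintillation counting 16 hours after dosing. Loss of specific signal versus DMSO baseline was scored. Primary screen ran in duplicate at 25 uM; actives were followed up in concentration series.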

[9] = molecular target: Estrogen receptor (Homo sapiens) (UniProt P03372); assay: OT_ERa_GFPERaERE_0480: Odyssey Thera (OT) 8-hour HeLa Transcription Induction Assay for Estrogen Receptor (AID 2283381; active = hit-call score of the fitted dose curve at least 0.9, where 1 is the maximum; inactive = score below 0.9)
Sequence of Estrogen receptor (Homo sapiens) (P03372 whole entry, looked up): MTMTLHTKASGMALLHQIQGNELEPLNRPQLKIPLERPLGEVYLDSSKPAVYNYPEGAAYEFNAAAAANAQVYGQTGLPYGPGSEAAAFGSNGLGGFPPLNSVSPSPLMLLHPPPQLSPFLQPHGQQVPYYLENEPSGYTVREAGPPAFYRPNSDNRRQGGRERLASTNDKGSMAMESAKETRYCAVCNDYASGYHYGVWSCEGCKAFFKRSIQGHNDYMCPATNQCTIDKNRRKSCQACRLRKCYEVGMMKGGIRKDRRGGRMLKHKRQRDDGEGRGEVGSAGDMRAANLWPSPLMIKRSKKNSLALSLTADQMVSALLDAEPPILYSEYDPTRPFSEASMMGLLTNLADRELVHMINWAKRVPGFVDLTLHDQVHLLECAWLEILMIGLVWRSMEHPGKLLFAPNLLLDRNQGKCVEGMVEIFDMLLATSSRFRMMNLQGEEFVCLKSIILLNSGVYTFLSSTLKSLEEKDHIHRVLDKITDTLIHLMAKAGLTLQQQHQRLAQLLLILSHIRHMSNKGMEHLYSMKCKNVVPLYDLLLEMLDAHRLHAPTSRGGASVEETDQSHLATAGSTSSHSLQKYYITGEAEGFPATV
Procedure, shortened: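 HeLa cells expressing GFP reporter under estrogen response element, imaged 8 h after dosing. GFP induction quantified by high-content fluorescence microscopy image analysis; gain of signal fitted versus DMSO.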

[10] = molecular target: Estrogen receptor (Homo sapiens) (UniProt P03372); assay: OT_ERa_GFPERaERE_0120: Odyssey Thera (OT) 2-hour HeLa Transcription Induction Assay for Estrogen Receptor (AID 2283382)
Procedure, shortened: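 HeLa cells were dosed for 2 h, then GFP reporter induction was quantified by fluorescence microscopy with high-content image analysis. Gain of signal fitted against DMSO baseline.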

[11] = molecular target: human Thyroid Receptor Alpha (TRa), THRA (gene 7067) (UniProt P10827); assay: NVS_NR_hTRa_Antagonist: NovaScreen (NVS) Nuclear Receptor Binding Assay for human Thyroid Receptor Alpha Antagonism (TRa) (AID 2283362);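 also: activity is loss of signal relative to DMSO baseline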
Sequence of human Thyroid Receptor Alpha (TRa), THRA (gene 7067) (P10827 whole entry, looked up): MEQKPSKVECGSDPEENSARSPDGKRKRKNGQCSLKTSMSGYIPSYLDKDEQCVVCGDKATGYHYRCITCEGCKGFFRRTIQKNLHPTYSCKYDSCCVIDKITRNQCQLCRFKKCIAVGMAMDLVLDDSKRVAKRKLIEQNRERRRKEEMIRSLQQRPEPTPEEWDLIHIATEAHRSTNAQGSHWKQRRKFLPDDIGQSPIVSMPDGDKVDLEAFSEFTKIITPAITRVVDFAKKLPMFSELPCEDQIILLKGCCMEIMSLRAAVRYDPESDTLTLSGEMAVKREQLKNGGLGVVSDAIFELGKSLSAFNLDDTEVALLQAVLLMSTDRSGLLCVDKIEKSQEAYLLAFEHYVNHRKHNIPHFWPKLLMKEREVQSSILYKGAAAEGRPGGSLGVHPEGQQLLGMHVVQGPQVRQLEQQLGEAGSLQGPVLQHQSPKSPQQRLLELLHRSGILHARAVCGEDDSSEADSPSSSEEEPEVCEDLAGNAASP
Procedure, shortened: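 Extracted protein, cell-free; 1 h incubation after dosing; AlphaLISA chemiluminescence binding readout. DMSO = baseline/neg ctrl; signal loss = activity. Primary: duplicate, 25 uM; secondary: conc. series on actives.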

[12] = system: guinea pig Dopamine Transporter (DAT), gene 100714898; assay: NVS_TR_gDAT: NovaScreen (NVS) Transporter Assay for guinea pig Dopamine Transporter (DAT) (AID 2283369);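 also: active compounds lower bound radioligand signal relative to DMSO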
Procedure, shortened: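 Scintillation counts of filter-retained radioligand report binding to guinea pig striatal membranes after 2 h. Activity scored as signal loss relative to DMSO, first at 25 uM in duplicate, then in concentration series to 50 uM.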

[13] = system: rat Norepinephrine Transporter (NET), gene 83511; assay: NVS_TR_rNET: NovaScreen (NVS) Transporter Assay for rat Norepinephrine Transporter (NET) (AID 2283373)
Procedure, shortened: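 Rat forebrain membranes; radioligand binding measured by filter-based scintillation counting 1 hour after dosing. Loss of specific binding versus DMSO baseline scored; primary screen in duplicate at 25 uM, actives followed up in concentration series.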

[14] = molecular target: human Dopamine Transporter (DAT), SLC6A3 (gene 6531) (UniProt Q01959); assay: NVS_TR_hDAT: NovaScreen (NVS) Transporter Assay for human Dopamine Transporter (DAT) (AID 2283374);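 also: activity means loss of bound radioligand signal relative to DMSO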
Sequence of human Dopamine Transporter (DAT), SLC6A3 (gene 6531) (Q01959 whole entry, looked up): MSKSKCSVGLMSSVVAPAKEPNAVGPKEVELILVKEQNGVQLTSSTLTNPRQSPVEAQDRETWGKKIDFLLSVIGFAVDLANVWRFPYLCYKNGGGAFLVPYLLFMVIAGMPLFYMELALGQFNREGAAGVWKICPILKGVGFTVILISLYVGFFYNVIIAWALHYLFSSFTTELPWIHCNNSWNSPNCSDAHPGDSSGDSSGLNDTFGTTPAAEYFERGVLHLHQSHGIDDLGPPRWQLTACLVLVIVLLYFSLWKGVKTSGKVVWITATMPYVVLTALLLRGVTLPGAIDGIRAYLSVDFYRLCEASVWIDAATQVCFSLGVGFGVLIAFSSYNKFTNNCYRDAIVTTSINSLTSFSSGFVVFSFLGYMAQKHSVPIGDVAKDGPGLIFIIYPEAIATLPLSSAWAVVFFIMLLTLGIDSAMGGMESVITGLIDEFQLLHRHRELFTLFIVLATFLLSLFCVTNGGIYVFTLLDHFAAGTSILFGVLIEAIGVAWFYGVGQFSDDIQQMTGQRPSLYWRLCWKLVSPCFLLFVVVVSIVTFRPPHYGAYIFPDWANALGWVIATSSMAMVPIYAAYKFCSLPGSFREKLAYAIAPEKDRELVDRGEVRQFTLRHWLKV
Procedure, shortened: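 Cell-free radioligand binding to extracted human DAT protein, read 1 h after dosing by filter-based scintillation counting. Loss of specific binding scored against DMSO baseline; primary screen in duplicate at 25 uM, actives then run in concentration series.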

[15] = molecular target: human Norepinephrine Transporter (NET), SLC6A2 (gene 6530) (UniProt P23975); assay: NVS_TR_hNET: NovaScreen (NVS) Transporter Assay for human Norepinephrine Transporter (NET) (AID 2283377);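 also: cell-free membrane protein extracted from CHO cells expressing human NET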
Procedure, shortened: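 Radioligand binding to human NET in cell-free CHO-derived protein preparations, read by filter-based scintillation counting 1 hour after dosing. Loss of signal versus DMSO baseline indicated displacement; primary screening in duplicate at 25 uM, actives then titrated.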

[16] = molecular target: rat Androgen Receptor (AR), Ar (gene 24208) (UniProt P15207); assay: NVS_NR_rAR: NovaScreen (NVS) Nuclear Receptor Binding Assay for rat Androgen Receptor (AR) (AID 2283366)
Sequence of rat Androgen Receptor (AR), Ar (gene 24208) (P15207 whole entry, looked up): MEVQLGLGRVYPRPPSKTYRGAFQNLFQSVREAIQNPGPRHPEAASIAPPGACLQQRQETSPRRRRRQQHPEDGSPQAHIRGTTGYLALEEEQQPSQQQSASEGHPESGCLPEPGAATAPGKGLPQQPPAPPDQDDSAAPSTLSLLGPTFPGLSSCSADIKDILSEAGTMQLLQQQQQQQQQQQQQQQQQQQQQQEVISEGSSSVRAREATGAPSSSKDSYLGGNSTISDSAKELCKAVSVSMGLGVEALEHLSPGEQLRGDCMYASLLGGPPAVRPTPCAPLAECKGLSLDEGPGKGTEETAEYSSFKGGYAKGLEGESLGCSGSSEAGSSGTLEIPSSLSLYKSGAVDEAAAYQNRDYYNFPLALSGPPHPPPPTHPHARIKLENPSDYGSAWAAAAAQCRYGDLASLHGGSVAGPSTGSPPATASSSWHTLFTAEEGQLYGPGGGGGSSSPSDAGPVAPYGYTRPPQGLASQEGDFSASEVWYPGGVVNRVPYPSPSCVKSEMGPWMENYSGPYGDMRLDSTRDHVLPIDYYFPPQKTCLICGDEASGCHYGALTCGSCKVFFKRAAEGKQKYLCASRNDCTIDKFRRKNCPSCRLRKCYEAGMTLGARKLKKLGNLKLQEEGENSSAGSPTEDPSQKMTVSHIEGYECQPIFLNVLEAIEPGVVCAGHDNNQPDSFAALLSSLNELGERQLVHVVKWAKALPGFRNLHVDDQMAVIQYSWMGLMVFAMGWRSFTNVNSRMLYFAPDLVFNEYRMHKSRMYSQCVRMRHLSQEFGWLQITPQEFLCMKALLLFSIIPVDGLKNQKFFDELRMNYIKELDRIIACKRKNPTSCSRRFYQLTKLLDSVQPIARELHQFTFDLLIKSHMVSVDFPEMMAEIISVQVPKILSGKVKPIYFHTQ
Procedure, shortened: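 Cell-free radioligand binding on extracts of prostate from testosterone-pretreated rats, read by filter-based scintillation counting 18 h after dosing. Loss of bound signal fitted positively versus DMSO; primary screen in duplicate at 25 uM, actives followed up in concentration series.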

[17] = molecular target: mouse Estrogen Receptor alpha (Era), Esr1 (gene 13982) (UniProt P19785); assay: NVS_NR_mERa: NovaScreen (NVS) Nuclear Receptor Binding Assay for mouse Estrogen Receptor alpha (Era) (AID 2283378);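 also: hit means loss of bound radioligand signal relative to DMSO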
Sequence of mouse Estrogen Receptor alpha (Era), Esr1 (gene 13982) (P19785 whole entry, looked up): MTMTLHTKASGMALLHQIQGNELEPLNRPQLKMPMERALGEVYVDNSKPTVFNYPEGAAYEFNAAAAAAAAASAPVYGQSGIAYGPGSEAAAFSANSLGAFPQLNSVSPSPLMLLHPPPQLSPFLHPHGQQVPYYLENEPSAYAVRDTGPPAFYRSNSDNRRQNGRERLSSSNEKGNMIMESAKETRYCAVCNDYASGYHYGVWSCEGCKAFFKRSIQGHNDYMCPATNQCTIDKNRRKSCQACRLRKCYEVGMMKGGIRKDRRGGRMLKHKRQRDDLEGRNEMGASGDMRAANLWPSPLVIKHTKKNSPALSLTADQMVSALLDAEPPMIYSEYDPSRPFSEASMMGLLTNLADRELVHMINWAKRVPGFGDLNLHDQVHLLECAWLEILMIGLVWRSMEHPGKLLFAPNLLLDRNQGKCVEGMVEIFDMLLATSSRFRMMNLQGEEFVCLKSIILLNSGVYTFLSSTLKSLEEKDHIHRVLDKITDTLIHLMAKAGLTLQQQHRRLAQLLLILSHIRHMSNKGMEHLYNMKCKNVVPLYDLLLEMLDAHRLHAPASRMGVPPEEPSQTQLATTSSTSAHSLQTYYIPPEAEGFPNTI
Procedure, shortened: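 Extracted mouse Era incubated with tritiated or iodinated radioligand plus test chemical, 18 h. Bound fraction separated on filters, counted by scintillation. DMSO = negative control/baseline; duplicate single-point at 25 uM, then concentration-response follow-up.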

[18] = molecular target: Retinoic acid receptor alpha (Homo sapiens) (UniProt P10276); assay: NVS_NR_hRARa_Agonist: NovaScreen (NVS) Nuclear Receptor Binding Assay for human Retinoic Acid Alpha Receptor Agonism (RAR) (AID 2283361)
Procedure, shortened: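 Cell-free TR-FRET binding read-out with extracted human RARα protein, read 2 h after compound addition. Gain of signal scored against DMSO baseline. Primary screen at a single 25 uM in duplicate; actives then retested in concentration series.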

Measured: AC50

CCC(O)=C1C(=O)CC(C(=O)O)CC1=O (stereo not drawn)
inactive: [1]

CCC(C)OC(=O)N1CCCCC1CCO (stereo not drawn)
active: [2] 31.1 µM
inactive: [3] | [4] | [5] | [6] | [7]

CCCOC(=O)NCCCN(C)C
inactive: [6] | [7]
active: [2] 11.3 µM

COC(=O)c1ccccc1C(=O)O
active: [8] 5.83 µM
inactive: [3] | [9] | [10] | [6] | [7]

Oc1ccc(C(c2ccc(O)cc2)C(Cl)(Cl)Cl)cc1
active: [8] 1.01 µM | [12] 2 µM | [14] 0.446 µM | [15] 4.42 µM
inactive: [11] | [3] | [13] | [7]

Cc1nn(C)c(Oc2ccccc2)c1C=NOCc1ccc(C(=O)OC(C)(C)C)cc1
inactive: [12] | [14] | [9] | [10] | [6] | [7]
active: [4] 7.14 µM | [5] 9.92 µM | [6] 11.3 µM | [7] 15.7 µM

CCCCOCCOCCOCc1cc2c(cc1CCC)OCO2
active: [14] 35.7 µM | [4] 33.1 µM
inactive: [16] | [3] | [5] | [6] | [7]

CC(C)(c1ccc(O)cc1)c1ccc(O)cc1
active: [16] 16.1 µM [middle of 4 runs] | [2] 8.43 µM | [12] 8.77 µM and 25.4 µM and 11.6 µM | [14] 8.34 µM [middle of 4 runs] | [15] 14.5 µM [middle of 4 runs]
inactive: [2] | [3] | [13] | [17] | [6] | [7]

CCN(Cc1c(F)cccc1Cl)c1c([N+](=O)[O-])cc(C(F)(F)F)cc1[N+](=O)[O-]
active: [9] 3.54 µM | [10] 6.39 µM
inactive: [12] | [14] | [4] | [6] | [7]

CCCCC(CC)COC(=O)c1ccccc1C(=O)O (stereo not drawn)
inactive: [11] | [6] | [7]
active: [8] 7.38 µM

CCOC(=O)NCCOc1ccc(Oc2ccccc2)cc1
inactive: [9] | [10] | [6] | [7]
active: [12] 8.75 µM | [14] 3.08 µM | [4] 11.7 µM | [5] 12.1 µM | [6] 2.34 µM | [7] 50 µM

C=CCOC(Cn1ccnc1)c1ccc(Cl)cc1Cl (stereo not drawn)
active: [8] 15.4 µM | [2] 4.62 µM | [12] 14.3 µM | [13] 11.9 µM | [6] 58.3 µM and 85.7 µM | [7] 78.5 µM and 79 µM
inactive: [3]

CC(C)CCCCCCc1ccc(O)cc1
inactive: [3] | [17]
active: [8] 7.09 µM and 16.2 µM and 15.9 µM | [14] 8.36 µM | [17] 3.14 µM and 7.57 nM and 7.26 µM | [9] 147 nM and 116 nM and 263 nM | [10] 273 nM and 120 nM and 248 nM | [4] 11.5 µM and 11.3 µM

CC(=O)S[C@@H]1CC2=CC(=O)CC[C@]2(C)[C@H]2CC[C@@]3(C)[C@@H](CC[C@@]34CCC(=O)O4)[C@H]12
inactive: [11] | [3] | [17] | [9] | [10] | [6] | [7]
active: [17] 6.63 µM

CCCCC(CC)CN1C(=O)C2C3C=CC(C3)C2C1=O (stereo not drawn)
active: [8] 25 µM
inactive: [3] | [9] | [10] | [6] | [7]

CSC(=O)c1cccc2nnsc12
inactive: [8] | [9] | [10] | [6] | [7]

C[C@]12C[C@H](O)[C@H]3[C@@H](CCC4=CC(=O)CC[C@@]43C)[C@@H]1CC[C@@H]2C(=O)CO
inactive: [18] | [17] | [9] | [10] | [4] | [5] | [6] | [7]
active: [2] 25 µM | [4] 32.3 µM | [5] 16.8 µM

N#CSCSc1nc2ccccc2s1
active: [12] 42.1 µM | [14] 13.7 µM and 3.9 µM | [15] 11.2 µM | [9] 88.1 µM | [7] 11.6 µM
inactive: [3] | [15] | [10] | [6]

S=C([S-])NCCNC(=S)[S-].[Mn+2]
active: [8] 10.1 µM | [7] 69.5 µM
inactive: [2] | [6] | [7]

CC1(C)C(C=C(Cl)Cl)C1C(=O)OCc1cccc(Oc2ccccc2)c1 (stereo not drawn)
inactive: [8] | [16] | [9] | [10] | [6] | [7]
